PubChem BioAssay AID1117361 (Southern Research Institute, 2015)
About 900 (25%) of roughly 3,600 compounds were called active. The list is a sample of the results. Entries with a potency or affinity are not part of this list. Unmarked numbers belong to inactive results. No rule for the calls is given here.

The compounds below were run against Protein Tat (Human immunodeficiency virus type 1 group M subtype B (isolate HXB2)) (UniProt P04608) (assay: inhibitors of Tat binding to TAR RNA, dose response, counter-screen for Vif-APOBEC3G degradation inhibitor project, biochemical, fluorescence polarization, FAM-labeled TAR RNA (AID 1117361)). Conditions: outcome: dose series up to 100 µM unless noted; series mostly up to 100 µM; inhibition: at the top concentration.

SMILES	outcome	inhibition [%]
COc1cccc2sc(N(C)c3ccccc3)nc12	inactive	–
CC1CCN(S(=O)(=O)c2cc(Br)cc(C(=O)NC3=NCCS3)c2)CC1	–	4.05
COc1cc(/C=N/NC(=O)c2ccc(NS(=O)(=O)c3cccs3)cc2)cc(OC)c1O	inactive	–
C=CCNC(=O)c1ccncc1	–	2.03
CCn1cc(C(=O)N2CCOCC2)c(=O)c2cc(S(=O)(=O)N(C)C3CCCCC3)ccc21	inactive	–
CSc1cccc(NC(=O)C(C)C)c1	–	19
CSc1cccc(NC(=O)CN(c2cc(C)ccc2C)S(C)(=O)=O)c1	–	6.08
CCOC(=O)C1CCN(C(=O)c2ccc(Cl)c(S(=O)(=O)N3CCOCC3)c2)CC1	–	13
O=C(N/N=C/c1ccc(F)cc1)c1ccc(Br)cc1	–	13.6
CSCC[C@H](NC(=O)NCc1ccccc1F)C(=O)O	–	2.03
COc1ccc(NC(=O)c2cccnc2C(=O)O)c(OC)c1	–	4.95
O=C(O)c1ccccc1NS(=O)(=O)c1ccccc1C(F)(F)F	–	1.36
Cc1cc(=O)[nH]c2c1c(C)nn2C1CCCC1	inactive	–
Cc1ccc2c(c1)c(=O)c1c3n2CCN(C(=O)CCl)C3CC1 (stereo not given)	–	16.4
O=C(COC(=O)c1ccccc1OC(F)F)Nc1ccc2[nH]c(=O)[nH]c2c1	inactive	–
CCN(CC)C(=O)c1sc(NC(=O)c2ccc(Br)o2)c(C(=O)OC)c1C	–	5.46
C=CCNC(=O)c1ccccc1Cl	inactive	–
CCc1c(C(=O)NCc2ccccc2Cl)[nH]c(C)c1C(C)=O	inactive	–
Nc1ccc(Sc2cc(Cl)nc(N)n2)cc1	–	4.05
O=C(CSc1nc(N2CCCCC2)nc(N2CCCCC2)n1)N1CCc2ccccc21	inactive	–
O=C(Cn1ccc([N+](=O)[O-])n1)N1CCCc2ccccc21	–	2.03
CCCCNC(=O)CN1C(=O)CSc2ccc(S(=O)(=O)N3CCOCC3)cc21	inactive	–
CO/N=C/C(=N\Nc1ccc(OC)cc1)C(=O)c1ccc(OC)cc1	–	5.46

SMILES	outcome	inhibition [%]
COc1ccc(C(=O)C2CCCN(C(=O)c3cnsn3)C2)c(C)c1 (stereo not given)	inactive	–
CC(=O)c1ccc(-c2nnc(CCC(=O)N(C)Cc3c(C)nc4ccccn34)o2)s1	–	4.95
CN(C(=O)CSc1ncnc2sccc12)C1CCCCC1	inactive	–
O=C(/C=C/c1ccccc1)NC(NC(=S)Nc1cc(Cl)ccc1Cl)C(Cl)(Cl)Cl (stereo not given)	inactive	–
COC(=O)c1cccc(NC(=O)c2cccc(OC)c2)c1	–	4.05
O=C(O)c1cccc(NCc2ccncc2)c1	–	20.9
COC(=O)c1ccc(NC(=O)COc2cccc(-n3cnnn3)c2)cc1	–	6.35
CC(=O)Nc1ccc2c(c1)Cc1cc(N3C(=O)C=CC3=O)ccc1-2	inactive	–
CCOc1ccc(C2=[N+]([O-])C(C)(C)N(O)C2(C)C)cc1	–	3.41
CCCCn1nnc(NC(=O)c2ccc(-c3cccc(Cl)c3)o2)n1	–	0.68
CC1(C)CC(=O)c2cc(OCC(=O)NCc3cccnc3)ccc2O1	–	8.11
CCOC(=O)/C(=C/c1c2ccccc2cc2ccccc12)NC(=O)c1ccccc1	–	3.38
CCOC(=O)/C(=C\c1ccccc1)NC(=O)c1ccccc1	inactive	–
COc1ccc(S(=O)(=O)NCc2ccccn2)cc1	–	4.05
Cc1cccc(C)c1NS(=O)(=O)c1c(C)[nH]c(=O)[nH]c1=O	–	6.14
COc1ccc(CNc2ncnc(N)n2)cc1	–	5.41
CC(C)CC(NC(=O)CCl)c1ccccc1 (stereo not given)	inactive	–
CCCC(=O)Nc1ccccc1NC(C)=O	–	4.05
CCN(CC)C(=O)CSCC(=O)Nc1ccccc1	–	2.03
CCOC(=O)c1ccc(NC(=O)CSc2nnc(Cc3cccs3)n2C)cc1	–	4.77
O=C(c1c(F)cccc1F)N(Cc1ccccn1)C1CCCC1	inactive	–
O=C(CCn1c(=O)c2ccccc2n(CC(=O)NCCC2=CCCCC2)c1=O)NCc1ccco1	–	16.4
O=C(NCCc1ccc(Cl)cc1)C1CCN(C(=O)c2sccc2-n2cccc2)CC1	–	10.2

SMILES	outcome	inhibition [%]
COc1cc(C(O)P(=O)(OCC(C)C)OCC(C)C)cc(OC)c1OC (stereo not given)	inactive	–
Cc1ccc(CNC(=O)C2c3ccccc3C(=O)N3CCc4ccccc4C23)o1 (stereo not given)	–	10.9
CN1CCN(C(=O)c2ccc(N(C)S(=O)(=O)c3cccs3)cc2)CC1	inactive	–
Cc1ccc(CSC2=Nc3sccc3C3=NC(=O)CN23)cc1	–	25.9
COCC(=O)NCCc1nc2ccccc2[nH]1	–	2.03
COCCn1c(N2CCN(c3ccc(OC)cc3)CC2)nc2c1c(=O)[nH]c(=O)n2C	inactive	–
CCn1c(=N)n(CC(=O)c2ccc(OC)cc2)c2ccccc21	inactive	–
CCCn1c(NC(=O)c2ccco2)nc2ccccc21	inactive	–
CC(=O)c1sc(NC(=O)C2CCN(C(=O)c3ccccc3C)CC2)nc1-c1ccccc1	–	19
COc1ccc2oc(C(F)(F)C(F)(F)F)cc(=O)c2c1	–	8.87
O=C(CN1CCC(NC(=O)c2cccc(F)c2)CC1)NCc1ccccc1F	–	13.6
CCN(CC)C(=O)CN1C(=O)C2(NC(=O)c3ccccc3N2)c2ccccc21 (stereo not given)	inactive	–
Cc1ccc(OC(=O)COc2ccccc2)c(-n2nc3ccccc3n2)c1	–	1.36
O=C(NCc1ccncc1)c1ccc(Cn2cc(C(F)(F)F)ccc2=O)cc1	inactive	–
CCc1ccc(NS(=O)(=O)c2cccs2)cc1	–	8.11
CC(OC(=O)c1cccs1)C(=O)NCc1ccco1 (stereo not given)	–	3.38
COc1cccc(-c2nnc(SCC(=O)OC(C)C)n2N)c1	–	1.35
O=C(c1ccco1)N(Cc1ccco1)c1ccc(O)cc1	inactive	–
O=C(c1ccco1)N(Cc1ccc([N+](=O)[O-])cc1)c1ccc(Cl)cc1	inactive	–
O=C(Cn1ncc(Cl)c(Cl)c1=O)c1ccc2c(c1)OCCO2	inactive	–
CCCCCCC(=O)N(O)C1CC(=O)N(c2ccc(Br)cc2)C1=O (stereo not given)	–	9.55
Nc1nc(SCC(=O)OCc2ccccc2)[nH]c(=O)c1NC(=O)c1ccco1	–	0.68
COc1cc(N2C(=O)C=CC2=O)ccc1N1C(=O)C=CC1=O	–	9.02

SMILES	outcome	inhibition [%]
O=S(=O)(N1CCCCC1)N1CCN(c2ccccc2F)CC1	–	7.43
NS(=O)(=O)c1ccc(CCNC2CC(=O)N(Cc3ccccc3)C2=O)cc1 (stereo not given)	inactive	–
COc1ccc(CCN2C(=O)c3cccnc3C2=O)cc1OC	–	4.09
COc1ccc(Nc2ncc(F)c(N3CCOCC3)n2)cc1	inactive	–
CCNC(=O)CC1C(=O)N(c2ccc(C)cc2)C(=O)N1CCc1ccc(OC)c(OC)c1 (stereo not given)	–	6.82
O=C1CC(Nc2ccc(N3CCOCC3)cc2)C(=O)N1CCc1ccccc1 (stereo not given)	inactive	–
CN1CCN(/C=C(\C#N)S(=O)(=O)c2ccc(Cl)cc2)CC1	–	25.6
S=C(NCc1ccccn1)Nc1ccc(Cl)c(Cl)c1	inactive	–
O=C(NCc1ccc(F)cc1)C1CCC(CNc2c(N3CCCCC3)c(=O)c2=O)CC1 (stereo not given)	inactive	–
Cc1cc(C)cc(N(CC(=O)NCc2cccnc2)S(C)(=O)=O)c1	–	14.2
CCSc1nnc(NC(=O)c2cccc3ccccc23)s1	–	5.41
Cc1ccc(C(C)C)c(OCCN(C)C)c1	–	0.68
Cc1cc(C)cc(CC2CC(=O)N(c3ccc4c(c3)OCCO4)C2=O)c1 (stereo not given)	inactive	–
COc1ccc(C2OC(=O)CC2C(=O)N2CCN(c3cc(Cl)ccc3C)CC2)cc1OC (stereo not given)	inactive	–
CCOC(=O)C(C#N)(Cc1ccc2ccccc2n1)Cc1ccc2ccccc2n1	–	1.67
Cc1ccccc1NS(=O)(=O)c1ccc2[nH]cc(C(=O)N(C)Cc3ccco3)c(=O)c2c1	inactive	–
CC1CCCCN1CCCNC(=O)C1CCN(c2nc3ccccc3o2)CC1 (stereo not given)	–	2.7
CCN(CC)c1ccc(NC(=O)c2ccco2)cc1	inactive	–
CCOc1ccc(Cl)cc1S(=O)(=O)N1CCN(c2ccc(F)cc2)CC1	–	10.8
O=C(Nc1ccc(COc2ccccc2)cc1)Oc1ccccc1N1CCOCC1	inactive	–
O=C1CC(NCc2ccco2)C(=O)N1CCc1ccccc1 (stereo not given)	–	2.34
COc1ccccc1CNCC(=O)Nc1ccc(N2CCOCC2)cc1	–	6.6
COc1ccccc1N1C(=O)CC(Sc2nccc(C)n2)C1=O (stereo not given)	–	7.5

SMILES	outcome	inhibition [%]
O=C(CSc1ccc(Cl)cc1)c1ccco1	inactive	–
O=[N+]([O-])c1ccc(-c2c[nH]c(=S)[nH]2)cc1	–	27.2
CC1(C)OC(=O)C(=CNC(Cc2c[nH]c3ccccc23)C(=O)O)C(=O)O1 (stereo not given)	–	2.05
CC(C)(C)c1ccc(OCC(=O)NCCN2CCCC2)cc1	–	7.43
Cc1ccc(S(=O)(=O)N2CCOCC2)cc1C(=O)Nc1nc2ccccc2[nH]1	–	15.7
CC(NC(=O)c1ccco1)C1CCCO1 (stereo not given)	inactive	–
CC1(C)Cc2c(cnn2-c2ccccc2)C(NC(=O)CCCN2CCCCC2=O)C1 (stereo not given)	inactive	–
O=S(=O)(NCc1cn2ccsc2n1)c1cccs1	–	0.68
Nc1cccc2c1C(=O)N(C(=O)/C=C/c1cccc(Br)c1)C2=O	–	19
COc1ccc(NC(=O)O/N=C/c2ccccc2Cl)cc1	–	3.3
Cc1ccc(S(=O)(=O)N/N=C/c2ccc(OCC(=O)Nc3ccccc3Cl)cc2)cc1	–	7.43
Cc1ccc(OCC(=O)NNC(=O)CCc2ccccc2)cc1	inactive	–
COc1ccc(OC)c(NC(=O)CCN2CCC(C)CC2)c1	–	14.2
COc1ccccc1N(C)S(=O)(=O)c1ccc(C(=O)NC(C)(C)C)cc1	inactive	–
Cc1ccn(C(=O)c2cc3ccccc3oc2=O)n1	–	0.68
COc1ccc(-n2ncc3c(N4CCC(C(N)=O)CC4)ncnc32)cc1	inactive	–
Cc1cccc(-n2c(=O)cc(N3CCN(c4ccc(F)cc4)CC3)[nH]c2=O)c1	inactive	–
CCCn1c(SCC(=O)c2cc(C)ccc2C)n[nH]c1=O	–	12.8
CCOC(=O)CSc1nnc(CNC(=O)c2ccccc2OC)n1-c1ccc(OC)cc1	–	4.09
CCOc1ccc(-n2c(SCC(N)=O)nnc2-c2cccnc2)cc1	–	9.9
Cc1ccc(C)c(-n2c(SCC(N)=O)nnc2-c2ccccn2)c1	–	9.46
S=C1NC2(CCCCCC2)N=C1c1ccccc1	inactive	–
Cc1ccc(C)c(/C(O)=C2/C(=O)C(=O)N(CCN3CCOCC3)C2c2ccco2)c1 (stereo not given)	–	10.3
